In ChEMBL document CHEMBL4888484, “Replenishing the malaria drug discovery pipeline: Screening and hit evaluation of the MMV Hit Generation Library 1 (HGL1) against asexual blood stage Plasmodium falciparum ,using a nano luciferase reporter read-out” (2022):
Out of some 4,800 compounds screened, about 410 (8.5%) showed an effect of 50% or more. The entries come from a sample that favours strong results as a whole.

Tested on: Plasmodium falciparum
Assay: Confirmatory screen in NF54 pLDH assay, in single point, at 2uM, 72h
Type: functional, Erythrocyte
Details: timepoint 72 hour

| SMILES | % Inhibition |
| --- | --- |
| O=C(NC1CCCC1)N1CCN(c2nc3cccnc3n(Cc3ccccc3)c2=O)CC1 | 8% |
| CNc1nc(Nc2ccc3c(c2)OCCO3)nc2ccccc12 | 103% |
| CCCN1CCN(S(=O)(=O)c2cccc3nonc23)CC1 | 11% |
| Cc1cc(C)cc(-n2cc(C(=O)NCCCc3ccccc3)nn2)c1 | 8% |
| Oc1nccc(C(F)(F)C(F)(F)F)n1 | -3% |
| CS(=O)(=O)n1cnc2cc(F)c(F)cc21 | -8% |
| COc1ccc2[nH]c3c(c2c1)CC(C(=O)O)NC3c1ccc(OC)c(CN2CCN(c3ccccc3F)CC2)c1 (centres undefined) | 72% |
| CCCc1nnc(N(Cn2nnc3ccccc32)C(=O)CN2CCOCC2)s1 | 2% |
| COC(=O)[C@](Nc1ccc(Oc2ccccc2)cc1)(c1cc(C)c(O)c(C)c1)C(F)(F)F | 7% |
| COc1ccc(C(O)CN2CCC(c3ccccc3)C2)cc1F (centres undefined) | 9% |
| Cc1[nH]n(-c2nc(C(F)(F)F)cc(=O)[nH]2)c(=O)c1CCO | -9% |
| COc1cc(OC)cc(C(=O)Nc2ccc3nc(N4CCC(C)CC4)cc(C)c3c2)c1 | 40% |
| O=C(C1CC1c1ccccc1)N(c1ccc(F)cn1)C1CCOCC1 (centres undefined) | 7% |
| Cc1ccccc1[C@H]1CC(=O)Nc2c1c(C)nn2-c1nncc(-c2ccc(Cl)cc2)n1 | 15% |
| CC(C)(C)CC(C)(C)NC(=O)c1ccc2nc(N3C(=O)CCC3=O)sc2c1 | 9% |
| O=C(Cn1c(=O)n(Cc2ccco2)c(=O)c2ccccc21)NC1CCCCC1 | 10% |
| CCc1nc2cc(N3CCC(C(=O)Nc4ccc5c(c4)OCO5)CC3)cnc2nc1CC | 8% |
| O=C1c2cc3ccccc3c(-c3ccccc3)c2C(=O)N1c1ccccc1 | -16% |
| CN1c2ccccc2C(=O)N[C@@H]1c1ccccc1OCc1ccccc1 | -4% |
| CC(C#N)CNCCC(C)c1ccccc1 (centres undefined) | 8% |
| CCN(C(=O)[C@H]1CCN(C)[C@@H](C)C1)C1CCCC1 | 11% |
| O=C1CN(S(=O)(=O)c2ccc(C(F)(F)F)cc2)C2(CCCCC2)CN1CC1CC1 | -14% |

| SMILES | % Inhibition |
| --- | --- |
| CN(C)c1ccc(NN=C2N=NN=N2)cc1 | 3% |
| Cc1cccc2[nH]cc(CCNC(=O)N3CCC4CCC(C3)N4C)c12 (centres undefined) | 11% |
| CC[C@H]1Cn2c(C(=O)NC3CCCC3)cc3c(Cl)ccc(c32)O1 | -11% |
| Cc1c[nH]c(=O)n1-c1ccc(C(=O)NCCc2cc(F)cc(F)c2)cc1 | 10% |
| CCNS(=O)(=O)c1cc(C)ccc1C | 8% |
| O=C(Cc1ccc(C(=O)Nc2nc(-c3ccccc3)cs2)cc1)c1ccccc1 | 12% |
| Cc1c(C(=O)Nc2cccc(S(=O)(=O)NC3CC3)c2)cnn1C | 12% |
| Cc1nc(Cn2nnc(NC(=O)c3cccc(F)c3)c2C)no1 | 8% |
| COc1ccc2cc3n(c2c1)C[C@](C(=O)NC1CCCCCC1)(c1ccccc1)N(Cc1ccccc1Cl)C3=O | 13% |
| COc1ccc(F)cc1S(=O)(=O)N1CCc2noc(N)c2C1 | 63% |
| c1ccc2cc(-c3ccc4ccccc4n3)ccc2c1 | 16% |
| Cc1ccc(C(=O)Nc2ccc(N3CCN(CCC#N)CC3)cc2C(=O)O)cc1 | -6% |
| Fc1ccccc1N1CCN(C2CCN(Cc3c[nH]c4ccccc34)CC2)CC1 | 33% |
| Cc1noc(C)c1CN1CCCN(C(=O)c2n[nH]c3ccccc23)CC1 | 7% |
| Clc1ccc2c(c1)CC[C@@H]2NCc1nnc2n1CCC2 | 3% |
| Cc1ccc(CCNC(=O)c2ccc(-c3nc(CS(=O)(=O)c4ccc(C)cc4)c(C)o3)cc2)cc1 | -23% |
| COc1c(Cl)cc(Cl)cc1C#N | -17% |
| O=C(N[C@@H](N1CCCCCC1)C(Cl)(Cl)Cl)c1cccc(Cl)c1 | -20% |
| Cc1cccc(C(=O)Nc2nc3cc4sc(NC(=O)c5cccc(C)c5)nc4cc3s2)c1 | -8% |
| Brc1cncnc1NC1CC1 | 9% |
| CC[C@@H](Cc1ccccc1Br)C(=O)NCCC(N)=O | -6% |
| O=S1(=O)CCN(C2CCN(Cc3c(F)cccc3F)CC2)CC1 | 14% |

| SMILES | % Inhibition |
| --- | --- |
| CC(C)(C)NC(=O)C1CCN(C[C@@H]2CC=CCC2)CC1 | 10% |
| O=C(NC(C1CC1)C1CC1)c1ccsc1 | -23% |
| Cc1cc2c(OC[C@@H](O)CN3CCOCC3)cccc2[nH]1 | -7% |
| Cc1ccc(-n2c(=O)c3sccc3n(CC(=O)NCc3ccc(F)cc3F)c2=O)cc1C | -20% |
| C[C@H](c1ccccc1)N1C(=O)[C@@H]2CN(C(=O)CC(C)(C)C)CCN2C1=O | -13% |
| Cc1nc2ccccc2cc1OCc1ccc(F)cc1 | 12% |
| O=C(Nc1cnc2ccccc2c1)c1ccccc1C(=O)c1ccc(F)cc1 | 94% |
| Cc1ccc(C(N)C(C)S(C)(=O)=O)cc1 (centres undefined) | -18% |
| Cc1cccc(NC(=O)Nc2cc(F)c3[nH]c(=O)ccc3c2)c1 | -7% |
| COc1cccc2c1OCC(=O)N([C@@H](C)c1ccccc1)C2 | -12% |
| Cc1ccc(C)c(C(=O)Cn2nc3ccc(-c4ccc(Cl)cc4)nn3c2=O)c1 | 6% |
| COc1ccc(Nc2nnc(-c3ccc(NC(=O)C(=O)NCCCn4ccnc4)cc3)s2)cc1 | 76% |
| O=C(CCS(=O)(=O)c1ccc2ccccc2c1)Nc1ncn(Cc2c(F)cccc2Cl)n1 | 4% |
| O[C@H]1CNCC[C@@H]1Nc1cc(-c2ccccc2)nc2ccccc12 | 76% |
| Cc1cc(-c2ccccc2)nc2sc(-c3ccccc3)c([O-])[n+]12 | 5% |
| COc1ccc(CC(=O)N2CCN(c3cnn4cnnc4c3)CC2)cc1 | 6% |
| CCOC(=O)c1nc(-c2cccnc2)cs1 | -8% |
| Clc1cccc(CNCCCNc2ccncc2)c1Cl | 95% |
| COc1ccsc1S(=O)(=O)N(CCN(C)C)C1CCCC1 | -9% |
| Cc1cn(Cc2ncc(C(F)(F)F)cc2Cl)c(=O)[nH]c1=O | -18% |
